# Measurements: publication PMC7862700, “An all-to-all approach to the identification of sequence-specific readers for epigenetic DNA modifications on cytosine”
# Assays:
# Assay in all cases: DAPPL (digital affinity profiling via proximity ligation, sequencing); 10 mM Tris-HCl pH 7.5, 50 mM NaCl, 1 mM DTT, 4% glycerol, room temperature, 30 min; GST-TFs on glutathione beads, 16-mer random dsDNA library, 0.1% formaldehyde crosslink after washing; high values mean tight binding
# Details in all cases: protein: recombinant; tags: N-terminal GST; dsDNA, one strand shown
# FLI1 = target: T1, FLI1 (Homo sapiens, UniProt Q01543 1-452)
# T1 sequence: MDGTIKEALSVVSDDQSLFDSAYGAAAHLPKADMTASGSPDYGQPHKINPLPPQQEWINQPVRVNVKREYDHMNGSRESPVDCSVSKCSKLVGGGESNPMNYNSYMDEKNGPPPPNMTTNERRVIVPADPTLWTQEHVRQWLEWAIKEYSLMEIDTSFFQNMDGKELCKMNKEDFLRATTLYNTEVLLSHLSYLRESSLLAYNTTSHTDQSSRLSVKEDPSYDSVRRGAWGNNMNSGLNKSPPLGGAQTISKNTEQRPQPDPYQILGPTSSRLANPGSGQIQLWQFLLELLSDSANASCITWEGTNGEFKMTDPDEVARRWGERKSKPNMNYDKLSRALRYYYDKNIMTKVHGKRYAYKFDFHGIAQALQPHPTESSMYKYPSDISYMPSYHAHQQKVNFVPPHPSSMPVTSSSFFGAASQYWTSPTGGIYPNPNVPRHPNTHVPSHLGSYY
# In short: (§1)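 Pools were built from human transcription factors expressed in yeast as GST fusions, captured on glutathione beads and DNA-barcoded, along with a tag-only sample. Incubation with 200 nmole of a 16-mer random double-stranded DNA library lasted 30 min at room temperature in Tris/NaCl/DTT/glycerol buffer, and was followed by washing, 0.1% formaldehyde crosslinking, proximity ligation, PCR amplification and Illumina NextSeq500 sequencing. Binding signal is the quotient of each hexamer's read frequency for a factor and its frequency for the tag-only sample.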
# ELK1 = target: T2, ELK1 (Homo sapiens, UniProt P19419 1-428)
# T2 sequence: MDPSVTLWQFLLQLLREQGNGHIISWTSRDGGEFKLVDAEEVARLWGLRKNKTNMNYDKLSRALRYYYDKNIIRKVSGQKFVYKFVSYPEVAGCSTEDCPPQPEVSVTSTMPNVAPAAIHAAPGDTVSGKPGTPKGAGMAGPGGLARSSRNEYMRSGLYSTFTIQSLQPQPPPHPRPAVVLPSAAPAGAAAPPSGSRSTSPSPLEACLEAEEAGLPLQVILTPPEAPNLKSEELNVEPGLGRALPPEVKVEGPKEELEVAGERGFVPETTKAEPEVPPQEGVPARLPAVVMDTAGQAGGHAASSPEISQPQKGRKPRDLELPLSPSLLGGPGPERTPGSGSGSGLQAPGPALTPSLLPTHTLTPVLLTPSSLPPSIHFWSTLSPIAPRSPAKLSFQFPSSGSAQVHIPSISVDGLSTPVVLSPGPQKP
# In short: as §1
# GABPA = target: T3, GABPA (Homo sapiens, UniProt Q06546 1-454)
# T3 sequence: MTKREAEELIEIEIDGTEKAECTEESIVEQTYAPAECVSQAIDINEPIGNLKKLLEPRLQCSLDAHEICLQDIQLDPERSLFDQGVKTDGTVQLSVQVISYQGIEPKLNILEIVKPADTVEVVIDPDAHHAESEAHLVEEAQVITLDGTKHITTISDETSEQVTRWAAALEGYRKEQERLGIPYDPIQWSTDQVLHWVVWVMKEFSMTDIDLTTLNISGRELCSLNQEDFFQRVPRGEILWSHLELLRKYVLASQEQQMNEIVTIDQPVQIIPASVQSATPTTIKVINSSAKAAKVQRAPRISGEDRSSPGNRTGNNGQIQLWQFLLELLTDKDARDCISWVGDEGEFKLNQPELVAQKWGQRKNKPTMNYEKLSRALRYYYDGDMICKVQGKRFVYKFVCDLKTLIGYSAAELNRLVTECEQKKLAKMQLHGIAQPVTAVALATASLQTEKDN
# In short: as §1
# ERG = target: T4, ERG (Homo sapiens, UniProt P11308 1-479)
# T4 sequence: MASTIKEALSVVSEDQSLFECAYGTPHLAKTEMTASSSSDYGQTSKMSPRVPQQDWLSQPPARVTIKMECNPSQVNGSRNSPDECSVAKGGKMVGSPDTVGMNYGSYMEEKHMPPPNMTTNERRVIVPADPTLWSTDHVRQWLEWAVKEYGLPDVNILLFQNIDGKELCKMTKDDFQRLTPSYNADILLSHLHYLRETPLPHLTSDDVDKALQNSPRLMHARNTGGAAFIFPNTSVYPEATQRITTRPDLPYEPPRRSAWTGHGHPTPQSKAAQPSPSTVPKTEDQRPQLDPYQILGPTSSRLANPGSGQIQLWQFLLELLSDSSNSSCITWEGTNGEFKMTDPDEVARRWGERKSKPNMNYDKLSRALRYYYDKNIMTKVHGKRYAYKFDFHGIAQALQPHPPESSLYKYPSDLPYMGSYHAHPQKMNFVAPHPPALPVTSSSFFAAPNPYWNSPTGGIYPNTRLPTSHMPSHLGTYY
# In short: as §1
# ELF1 = ELF1 (Homo sapiens, UniProt P32519 1-619)
# In short: as §1
# EHF = target: T5, EHF (Homo sapiens, UniProt Q9NZC4 1-300)
# T5 sequence: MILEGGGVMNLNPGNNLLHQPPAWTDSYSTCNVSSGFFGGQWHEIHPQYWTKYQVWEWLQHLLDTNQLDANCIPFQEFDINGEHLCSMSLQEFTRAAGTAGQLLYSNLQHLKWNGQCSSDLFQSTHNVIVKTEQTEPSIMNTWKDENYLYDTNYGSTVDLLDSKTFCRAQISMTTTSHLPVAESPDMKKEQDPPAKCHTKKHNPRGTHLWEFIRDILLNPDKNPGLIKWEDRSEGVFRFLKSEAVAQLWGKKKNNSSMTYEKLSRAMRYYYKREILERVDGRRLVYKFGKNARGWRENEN
# In short: as §1
# SPI1 = SPI1 (Homo sapiens, UniProt P17947 1-270)
# In short: as §1
# SPIB = SPIB (Homo sapiens, UniProt Q01892 1-262)
# In short: as §1
# FEV = target: T6, FEV (Homo sapiens, UniProt Q99581 1-238)
# T6 sequence: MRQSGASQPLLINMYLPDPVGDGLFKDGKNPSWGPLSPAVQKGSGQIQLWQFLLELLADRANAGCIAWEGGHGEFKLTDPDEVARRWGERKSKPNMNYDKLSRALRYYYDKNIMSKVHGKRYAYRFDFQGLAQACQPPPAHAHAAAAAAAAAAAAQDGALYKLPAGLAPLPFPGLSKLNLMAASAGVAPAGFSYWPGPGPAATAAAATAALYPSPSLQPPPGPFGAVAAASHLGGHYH
# In short: as §1
# ETV5 = ETV5 (Homo sapiens, UniProt P41161 1-510)
# In short: as §1
# ELF4 = ELF4 (Homo sapiens, UniProt Q99607 1-663)
# In short: as §1
# ETV2 = target: T7, ETV2 (Homo sapiens, UniProt O00321 1-342)
# T7 sequence: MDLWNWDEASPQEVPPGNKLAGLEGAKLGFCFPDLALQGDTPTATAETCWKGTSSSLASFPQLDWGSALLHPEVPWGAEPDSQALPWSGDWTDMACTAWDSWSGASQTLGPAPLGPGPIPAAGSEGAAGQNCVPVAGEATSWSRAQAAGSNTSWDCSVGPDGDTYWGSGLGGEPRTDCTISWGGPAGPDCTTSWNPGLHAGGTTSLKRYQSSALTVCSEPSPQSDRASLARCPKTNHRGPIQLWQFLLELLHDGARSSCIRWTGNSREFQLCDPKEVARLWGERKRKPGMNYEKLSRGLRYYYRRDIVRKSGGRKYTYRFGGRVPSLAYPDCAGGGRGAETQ
# In short: as §1
# ELF3 = target: T8, ELF3 (Homo sapiens, UniProt P78545 1-371)
# T8 sequence: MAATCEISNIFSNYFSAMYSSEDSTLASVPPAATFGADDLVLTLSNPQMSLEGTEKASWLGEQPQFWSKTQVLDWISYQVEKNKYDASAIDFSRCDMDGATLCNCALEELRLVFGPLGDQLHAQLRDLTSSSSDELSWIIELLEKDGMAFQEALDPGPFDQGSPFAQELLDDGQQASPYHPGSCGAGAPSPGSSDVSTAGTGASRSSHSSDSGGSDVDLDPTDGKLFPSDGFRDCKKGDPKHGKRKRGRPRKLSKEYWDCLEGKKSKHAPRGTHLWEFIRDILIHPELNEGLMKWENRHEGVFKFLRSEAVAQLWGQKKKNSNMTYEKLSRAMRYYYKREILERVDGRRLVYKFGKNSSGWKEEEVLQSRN
# In short: as §1
# ETV1 = ETV1 (Homo sapiens, UniProt P50549 1-477)
# In short: as §1
# ERF = target: T9, ERF (Homo sapiens, UniProt P50548 1-548)
# T9 sequence: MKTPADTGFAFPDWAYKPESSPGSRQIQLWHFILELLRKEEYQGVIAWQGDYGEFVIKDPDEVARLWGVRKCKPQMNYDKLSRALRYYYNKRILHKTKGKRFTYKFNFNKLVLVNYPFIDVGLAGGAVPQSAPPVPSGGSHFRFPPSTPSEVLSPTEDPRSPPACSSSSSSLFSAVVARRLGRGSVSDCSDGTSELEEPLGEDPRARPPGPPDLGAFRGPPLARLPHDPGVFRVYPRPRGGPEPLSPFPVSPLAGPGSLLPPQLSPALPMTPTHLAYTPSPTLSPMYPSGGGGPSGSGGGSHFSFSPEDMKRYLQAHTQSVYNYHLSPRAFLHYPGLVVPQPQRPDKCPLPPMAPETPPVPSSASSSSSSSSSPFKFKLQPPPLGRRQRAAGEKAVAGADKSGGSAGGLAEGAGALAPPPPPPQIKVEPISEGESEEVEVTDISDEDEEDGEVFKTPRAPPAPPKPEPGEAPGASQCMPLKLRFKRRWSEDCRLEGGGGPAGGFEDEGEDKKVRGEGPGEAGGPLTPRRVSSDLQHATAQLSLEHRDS
# In short: as §1
# ETV3L = target: T10, ETV3L (Homo sapiens, UniProt Q6ZN32 1-361)
# T10 sequence: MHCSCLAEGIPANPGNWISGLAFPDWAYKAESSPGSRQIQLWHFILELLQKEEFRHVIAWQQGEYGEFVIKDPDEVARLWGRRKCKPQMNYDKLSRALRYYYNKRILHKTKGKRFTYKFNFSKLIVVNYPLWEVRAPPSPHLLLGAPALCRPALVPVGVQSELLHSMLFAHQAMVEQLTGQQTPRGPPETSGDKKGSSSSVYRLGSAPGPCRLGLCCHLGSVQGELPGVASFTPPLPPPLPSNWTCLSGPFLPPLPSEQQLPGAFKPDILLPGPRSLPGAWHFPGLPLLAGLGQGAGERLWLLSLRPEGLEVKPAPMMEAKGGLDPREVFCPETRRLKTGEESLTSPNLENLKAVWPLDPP
# In short: as §1
# ETS2 = target: T11, ETS2 (Homo sapiens, UniProt P15036 1-469)
# T11 sequence: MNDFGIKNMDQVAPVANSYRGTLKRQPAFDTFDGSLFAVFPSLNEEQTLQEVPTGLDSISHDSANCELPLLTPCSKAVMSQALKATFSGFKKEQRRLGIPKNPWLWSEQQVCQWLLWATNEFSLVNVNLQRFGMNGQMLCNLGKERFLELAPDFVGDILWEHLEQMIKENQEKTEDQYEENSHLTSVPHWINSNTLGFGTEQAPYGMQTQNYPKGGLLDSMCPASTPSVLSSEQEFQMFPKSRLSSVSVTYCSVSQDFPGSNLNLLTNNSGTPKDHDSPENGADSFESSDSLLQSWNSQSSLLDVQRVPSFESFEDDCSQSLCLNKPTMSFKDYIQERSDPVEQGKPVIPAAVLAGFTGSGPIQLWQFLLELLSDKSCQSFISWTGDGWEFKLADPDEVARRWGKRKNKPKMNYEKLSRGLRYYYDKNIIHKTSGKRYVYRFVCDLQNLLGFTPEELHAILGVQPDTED
# In short: as §1
# ETV7 = target: T12, ETV7 (Homo sapiens, UniProt Q9Y603 1-341)
# T12 sequence: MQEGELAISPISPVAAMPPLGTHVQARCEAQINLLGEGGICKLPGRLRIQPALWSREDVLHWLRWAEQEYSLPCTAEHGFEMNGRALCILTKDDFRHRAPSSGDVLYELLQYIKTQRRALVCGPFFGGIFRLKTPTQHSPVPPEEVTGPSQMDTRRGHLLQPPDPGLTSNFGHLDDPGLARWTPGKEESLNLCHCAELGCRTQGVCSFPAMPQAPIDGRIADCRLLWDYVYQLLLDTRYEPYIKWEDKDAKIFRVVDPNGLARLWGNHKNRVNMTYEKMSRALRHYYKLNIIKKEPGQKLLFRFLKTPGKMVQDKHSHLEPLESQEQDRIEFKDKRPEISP
# In short: as §1
# ETV3 = target: T13, ETV3 (Homo sapiens, UniProt P41162-2 1-143)
# T13 sequence: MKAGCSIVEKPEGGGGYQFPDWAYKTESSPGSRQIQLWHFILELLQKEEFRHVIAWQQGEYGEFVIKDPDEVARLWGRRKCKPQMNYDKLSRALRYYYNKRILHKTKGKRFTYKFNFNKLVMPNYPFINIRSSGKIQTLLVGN
# In short: as §1
# SPIB, sequence (Q01892 whole entry): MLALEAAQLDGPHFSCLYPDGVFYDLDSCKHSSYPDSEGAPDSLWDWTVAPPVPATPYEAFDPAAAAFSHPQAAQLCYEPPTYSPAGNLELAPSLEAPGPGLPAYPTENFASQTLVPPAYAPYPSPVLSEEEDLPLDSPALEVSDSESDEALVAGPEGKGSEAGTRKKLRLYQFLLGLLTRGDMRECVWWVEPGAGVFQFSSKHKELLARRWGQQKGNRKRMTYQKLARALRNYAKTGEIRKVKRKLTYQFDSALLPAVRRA
# ETV5, sequence (P41161 whole entry): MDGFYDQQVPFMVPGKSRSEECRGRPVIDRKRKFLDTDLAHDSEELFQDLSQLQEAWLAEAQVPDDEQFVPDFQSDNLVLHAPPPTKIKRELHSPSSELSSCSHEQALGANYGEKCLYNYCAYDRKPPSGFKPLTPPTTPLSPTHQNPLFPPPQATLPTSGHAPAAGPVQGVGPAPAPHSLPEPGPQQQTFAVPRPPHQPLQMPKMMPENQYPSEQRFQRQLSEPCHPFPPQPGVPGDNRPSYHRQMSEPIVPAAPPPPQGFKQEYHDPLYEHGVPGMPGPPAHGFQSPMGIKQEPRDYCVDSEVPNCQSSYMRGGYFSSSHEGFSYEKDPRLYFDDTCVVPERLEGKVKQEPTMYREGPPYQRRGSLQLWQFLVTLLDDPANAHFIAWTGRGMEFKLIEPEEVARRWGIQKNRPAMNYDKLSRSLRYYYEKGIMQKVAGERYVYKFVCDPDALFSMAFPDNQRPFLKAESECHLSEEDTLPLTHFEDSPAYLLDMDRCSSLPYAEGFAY
# ELF1, sequence (P32519 whole entry): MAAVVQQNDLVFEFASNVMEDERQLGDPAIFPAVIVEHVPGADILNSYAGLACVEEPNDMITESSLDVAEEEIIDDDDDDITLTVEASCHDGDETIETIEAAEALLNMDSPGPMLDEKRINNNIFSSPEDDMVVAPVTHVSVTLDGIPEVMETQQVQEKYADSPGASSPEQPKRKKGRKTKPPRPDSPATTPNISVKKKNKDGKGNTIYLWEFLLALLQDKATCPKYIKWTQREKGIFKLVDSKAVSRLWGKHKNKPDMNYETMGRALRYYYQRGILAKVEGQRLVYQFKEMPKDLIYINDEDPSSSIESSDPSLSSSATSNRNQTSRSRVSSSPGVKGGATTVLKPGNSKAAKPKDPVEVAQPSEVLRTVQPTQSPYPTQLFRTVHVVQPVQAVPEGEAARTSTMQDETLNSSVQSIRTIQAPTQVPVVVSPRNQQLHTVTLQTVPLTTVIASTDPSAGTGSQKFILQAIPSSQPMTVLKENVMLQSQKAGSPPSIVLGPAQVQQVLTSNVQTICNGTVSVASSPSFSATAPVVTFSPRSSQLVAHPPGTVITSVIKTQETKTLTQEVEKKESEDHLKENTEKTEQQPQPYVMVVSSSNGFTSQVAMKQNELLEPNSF
# ELF4, sequence (Q99607 whole entry): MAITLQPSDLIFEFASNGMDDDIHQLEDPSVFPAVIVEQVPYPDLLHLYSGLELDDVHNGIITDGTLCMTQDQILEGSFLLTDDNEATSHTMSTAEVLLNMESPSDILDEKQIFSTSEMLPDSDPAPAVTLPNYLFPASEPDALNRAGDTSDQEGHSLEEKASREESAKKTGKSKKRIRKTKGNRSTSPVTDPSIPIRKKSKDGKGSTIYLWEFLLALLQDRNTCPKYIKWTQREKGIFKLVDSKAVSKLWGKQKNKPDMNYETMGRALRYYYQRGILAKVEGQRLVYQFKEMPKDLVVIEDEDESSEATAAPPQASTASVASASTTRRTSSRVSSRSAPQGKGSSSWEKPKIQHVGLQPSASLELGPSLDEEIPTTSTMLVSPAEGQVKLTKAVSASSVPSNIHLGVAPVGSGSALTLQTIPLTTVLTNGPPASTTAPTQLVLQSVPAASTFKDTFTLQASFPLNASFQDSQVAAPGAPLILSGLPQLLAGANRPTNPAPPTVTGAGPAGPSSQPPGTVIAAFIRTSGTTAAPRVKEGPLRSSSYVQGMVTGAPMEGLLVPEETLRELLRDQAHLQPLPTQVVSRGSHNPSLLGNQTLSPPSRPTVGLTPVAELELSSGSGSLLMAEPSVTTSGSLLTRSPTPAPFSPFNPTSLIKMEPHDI
# ETV1, sequence (P50549 whole entry): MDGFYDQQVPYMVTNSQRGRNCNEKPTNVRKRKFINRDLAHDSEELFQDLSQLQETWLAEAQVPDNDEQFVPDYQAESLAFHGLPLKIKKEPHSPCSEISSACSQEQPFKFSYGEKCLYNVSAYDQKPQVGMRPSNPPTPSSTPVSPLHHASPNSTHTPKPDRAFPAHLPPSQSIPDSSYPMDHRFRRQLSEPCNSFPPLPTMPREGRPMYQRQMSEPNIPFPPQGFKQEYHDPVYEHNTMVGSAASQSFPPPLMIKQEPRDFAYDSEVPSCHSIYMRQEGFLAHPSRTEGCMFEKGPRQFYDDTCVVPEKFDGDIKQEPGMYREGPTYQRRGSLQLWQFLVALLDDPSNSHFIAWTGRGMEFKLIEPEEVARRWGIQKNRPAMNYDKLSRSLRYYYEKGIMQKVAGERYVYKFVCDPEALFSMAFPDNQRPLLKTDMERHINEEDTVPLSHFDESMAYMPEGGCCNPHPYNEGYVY
sequence,measurement,setting,value
GCAATT,binding signal,FLI1,"1.17 fold enrichment (6-mer frequency, TF over GST control)"
same,binding signal,ELK1,"1.15 fold enrichment (6-mer frequency, TF over GST control)"
same,binding signal,GABPA,"1.14 fold enrichment (6-mer frequency, TF over GST control)"
same,binding signal,ERG,"1.02 fold enrichment (6-mer frequency, TF over GST control)"
same,binding signal,ELF1,"1.06 fold enrichment (6-mer frequency, TF over GST control)"
same,binding signal,EHF,"1.09 fold enrichment (6-mer frequency, TF over GST control)"
same,binding signal,SPI1,"1.23 fold enrichment (6-mer frequency, TF over GST control)"
same,binding signal,SPIB,"1.21 fold enrichment (6-mer frequency, TF over GST control)"
same,binding signal,FEV,"1.14 fold enrichment (6-mer frequency, TF over GST control)"
same,binding signal,ETV5,"1.12 fold enrichment (6-mer frequency, TF over GST control)"
same,binding signal,ELF4,"1.12 fold enrichment (6-mer frequency, TF over GST control)"
same,binding signal,ETV2,"1.01 fold enrichment (6-mer frequency, TF over GST control)"
same,binding signal,ELF3,"1.17 fold enrichment (6-mer frequency, TF over GST control)"
same,binding signal,ETV1,"1.06 fold enrichment (6-mer frequency, TF over GST control)"
same,binding signal,ERF,"1.2 fold enrichment (6-mer frequency, TF over GST control)"
same,binding signal,ETV3L,"1.08 fold enrichment (6-mer frequency, TF over GST control)"
same,binding signal,ETS2,"1.09 fold enrichment (6-mer frequency, TF over GST control)"
same,binding signal,ETV7,"1.18 fold enrichment (6-mer frequency, TF over GST control)"
same,binding signal,ETV3,"1.18 fold enrichment (6-mer frequency, TF over GST control)"
